“And” between values parts separate entries of the source, which are not always exact repeats. Identical values can stand only once. Out of some 410,000 compounds screened, about 18,000 (4.4%) were called active. Another 7% or so got no clear call; they are omitted. Many of the other results were omitted from the sample, so actives are more common in it than they were. Unmarked numbers belong to inactive results. No stated cut-off is given here; in the data, active means activity change below about -60%; inconclusive means no clear call, values can overlap the other calls; inactive means above about -39%.
On the % scale 0 is the no-effect control and ±100 the full control effect.

The nature of the assay: qHTS Assay for inhibitors of the human cytomegalovirus (HCMV). The conditions noted are these: HFF cells, HCMV-luciferase reporter, 72 h; at 57.5 µM; hits give low values. The essentials: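 HFF cells seeded 16 h at 37C, treated with compounds, infected with luciferase-reporter HCMV at MOI 1 PFU/cell; luciferase read at 72 h post infection, normalized to buffer-only and Salinomycin controls.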
Background: Quantitative high-throughput screening tests each substance at several concentrations.
With `CCOc1ccc(N(C)S(=O)(=O)c2cc(-c3cnc(C)o3)ccc2OC)cc1`, the activity change, negative = inhibition is -20.5%.
As to `Cc1cccc(N2CCN(C(=O)c3cccc(S(=O)(=O)N4CCc5ccccc5C4)c3)CC2C)c1` (stereo unspecified), the activity change, negative = inhibition is -62.2% (active).
With `Cc1cc(C)cc(NC(=O)CSc2oc(-c3ccccc3)nc2S(=O)(=O)c2ccc(Cl)cc2)c1` the figure was -2.05%; with `CCOC(=O)c1ccc(NC(=O)CSc2nc3c([nH]c4ccccc43)c(=O)n2C)cc1`, -81.7% (active).
Then `O=C(N/N=C/c1cccnc1)c1cc2ccccc2cc1O`, with -98% (active); and `CCC[C@H]1[C@@H](NS(=O)(=O)c2ccc(F)cc2)CC[C@@]23CCCN2C(=O)CCC[C@@H]13`, with -4.65%.
With `CCCCN(CC)CCCNC(=O)c1nn(C)c2c1CS(=O)(=O)c1ccccc1-2` the figure was -8.91%; with `O=C(C1CCC(Cn2c(=O)c3sccc3n(Cc3ccccc3F)c2=O)CC1)N1CCCCC1` (stereo unspecified), 3.01%.
As for `COc1ccc(Cl)cc1NC(=O)Cn1nc(-c2ccc(C)cc2)n(C)c1=S`, the activity change, negative = inhibition was 3.99%.
Then `C[C@@H]1CC2=C(C(=O)OC(C)(C)O2)[C@@H](C2CC2)O1`, with 7.2%; and `O=C1CCC(=O)N1CCC(=O)N(C(=O)NC1CCCCC1)C1CCCCC1`, with 14.3%; and `CC(=O)CC[C@@H](C)O[C@@H]1OC(C)[C@H](O)CC1O` (stereo partly specified), with -66.6% (active).
Consider `Cc1ccc(C(=O)Nc2nc(-c3ccccc3)ns2)cc1`, for which the activity change, negative = inhibition is 27%.
With `COc1ccc(-c2cc(=O)oc3cc(OCC(=O)N(C)C4CCS(=O)(=O)C4)ccc23)cc1` (stereo unspecified) the figure was 4.48%; with `N#C/C(=C\c1ccc(-c2cccc([N+](=O)[O-])c2)o1)C(=O)NCCN1CCOCC1`, -67.8% (active); with `Cc1ccc(Cl)cc1NC(=O)NC1COc2ccccc2C1` (stereo unspecified), -3.29%.
For the molecule `CCOc1ccc(OCC)c(NC(=O)c2c(C)nn(-c3ccccc3)c2-n2cccc2)c1`, the activity change, negative = inhibition was -28.6%.
Then `Cc1ccc(-c2nn(CCC(=O)Nc3ccc(OC(F)(F)F)cc3)c(=O)c3ccccc23)cc1`, with 0.866%; and `CCCOC(=O)c1c(NC(=O)c2cnn3c2NC(c2ccccc2)CC3C(F)(F)F)sc2c1CCCC2` (stereo unspecified), with -29.2%; and `C=CCSc1nnc2c(n1)-c1cccc3cccc-2c13`, with 41.1%.
For the molecule `CC1CCCN(S(=O)(=O)c2ccc3[nH]c(=O)cc(C(=O)NCCc4ccc(Cl)cc4)c3c2)C1` (stereo unspecified), the activity change, negative = inhibition is -16.9%.
With `CC(C)Nc1ncnc2c1ncn2[C@H]1CN(Cc2ccncc2)C[C@@H](CO)O1` the figure was 23.6%.
Then `Cn1c(=O)c2c(SCC(=O)N3CCOCC3)nc(C3CC3)nc2n(C)c1=O`, with -3.56%.
On to `Cc1ccccc1Nc1c([N+](=O)[O-])ccc2nonc12`, for which the activity change, negative = inhibition was -2.44%.
With `CC1(C(=O)NCC2CCOCC2)Cc2c(-c3cccc(C(N)=O)c3)ccnc2O1` (stereo unspecified) the figure was 28.9%; with `C#CCN(C[C@@H]1[C@@H](OC(=O)NC2CC2)[C@@H](OC(=O)NC2CC2)Cn2c(=O)ccc(=O)n21)S(=O)(=O)c1ccc(C)cc1`, -96.3% (active).
On to `COc1cc(-c2nnn(CC(=O)NCc3ccccc3)n2)cc(OC)c1OC`, for which the activity change, negative = inhibition was 5.2% and 12.4%.
On to `CCCCOc1ccc(Cn2c(=O)oc3ccc(C)cc32)cc1OC`, for which the activity change, negative = inhibition was -4.31%.
With `Cc1ccc(NC(=O)c2oc3ccccc3c2NC(=O)Cc2cccs2)cc1` the figure was 14.9%.
Take `CC1(c2nnc(Cc3ccccc3)o2)CC(c2ccccc2F)=NO1` (stereo unspecified): the activity change, negative = inhibition was 4.15%.
For the molecule `CCc1ccccc1NC(=O)Cn1c(=O)n(-c2cccc(C)c2)c(=O)c2c1c1cc(OC)ccc1n2C`, the activity change, negative = inhibition was -23.1%.
On to `O=C(NCC(c1ccc(Cl)cc1)N1CCOCC1)c1ccccc1F` (stereo unspecified), for which the activity change, negative = inhibition is 1.34%.
Then `COc1ccc2[nH]c3c(c2c1)CCN1C(=O)C(CC(=O)NCc2cccc(C(F)(F)F)c2)C[C@H](C(=O)N2CCOCC2)[C@@]31C` (stereo partly specified), with -2.74%; and `CCOc1cccc(SCc2noc(C(=O)NC(C)C)c2C(=O)O)c1`, with -61.6% (active); and `O=C(NN1C(=O)C2C3C=CC(O3)C2C1=O)c1ccncc1` (stereo unspecified), with -8.47%.
Then `CCCn1c(=N)n(CC(O)COc2ccccc2OC)c2ccccc21` (stereo unspecified), with -33.4%.
On to `CCNC(=O)c1cnn(-c2ccccc2)c1-c1ccccc1`, for which the activity change, negative = inhibition is -99.9% (active).
`Cc1ccc(C2C=C(c3ccc(Cl)cc3)Nc3nc(NC(=O)CCC(=O)O)nn32)cc1` (stereo unspecified): the activity change, negative = inhibition was -19.9%.
Then `CSc1nc(C)nc2c1c(=O)n(C)c(=O)n2C`, with 6.36%; and `Cc1cc(NC(=O)/C=C/C(=O)N(c2ccccc2C)C(C(=O)NC2CCCC2)c2ccc(F)cc2)no1` (stereo unspecified), with -73.5% (active).
In the case of `Cc1nn(-c2ccccc2)c(C)c1NC(=O)COc1ccc(Cl)cc1Cl`, the activity change, negative = inhibition is -98.7% (active).
Consider `O=C(Nc1ccc2nc(SCCOc3ccccc3Cl)sc2c1)c1ccco1`, for which the activity change, negative = inhibition is -70% (active).
In the case of `Cc1ccccc1NC(=S)N(CCCN1CCOCC1)Cc1cccs1`, the activity change, negative = inhibition is -30.9%.
In the case of `O=c1cc(COc2cccc(C(F)(F)F)c2)nc2sc3c(n12)CCCC3`, the activity change, negative = inhibition was -0.855%.
Turning to `Fc1ccc(Nc2nnns2)cc1`, the activity change, negative = inhibition is 21.3%.
Consider `COc1ccc(CCNC(=O)CCCCn2c(=O)c3ccccc3n(Cc3ccccc3)c2=O)cc1OC`, for which the activity change, negative = inhibition is -9.1%.

Values taken from PubChem BioAssay AID1259415 (National Center for Advancing Translational Sciences (NCATS), 2018).
